Rows were chosen to be rich in hits. Some 12% of all compounds tested hit in one or more screens of this group.
Sfp PPTase inh: qHTS Assay for Inhibitors of Bacillus subtilis Sfp phosphopantetheinyl transferase (PPTase) | 310,000 tested, 3.5% active | 4'-phosphopantetheinyl transferase ffp (Bacillus subtilis), Q9F4F7 | Biochemical Sfp PPTase activity, qHTS | Potency, µM, for inactives: largest response in the series, negative = inhibition, most hits filed as inhibitors;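 note: the enzyme is Sfp with the accession as filed and its product quenches rhodamine fluorescence; 0% = enzyme reaction without inhibitor and -100% = no enzyme wells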
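Fluorescence-quenching assay with 15 nM Sfp, 5 uM rhodamine-CoA and 12.5 uM BHQ-2-labelled ybbR peptide in pH 7.6 Hepes/MgCl2 buffer. Enzyme was pre-incubated with compound for 15 min at room temperature. Rate was taken from the 30-min fluorescence change (525/598 nm).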
BAZ2B block: qHTS Assay for Inhibitors of BAZ2B. 360,000 tested, 4.4% active. Bromodomain adjacent to zinc finger domain protein 2B (Homo sapiens), Q9UIF8. AlphaScreen BAZ2B-H3K14Ac peptide displacement. Potency, µM (series often up to 114 µM), for inactives: at the highest dose activity change, negative = inhibition, actives largely listed as inhibitors; note: % is set by controls: 0 for no effect and ±100 for the full control effect; nearly all actives have a fitted effect of over 60% in size
Target sequence (Q9UIF8 whole entry, looked up, the tested form may be a part): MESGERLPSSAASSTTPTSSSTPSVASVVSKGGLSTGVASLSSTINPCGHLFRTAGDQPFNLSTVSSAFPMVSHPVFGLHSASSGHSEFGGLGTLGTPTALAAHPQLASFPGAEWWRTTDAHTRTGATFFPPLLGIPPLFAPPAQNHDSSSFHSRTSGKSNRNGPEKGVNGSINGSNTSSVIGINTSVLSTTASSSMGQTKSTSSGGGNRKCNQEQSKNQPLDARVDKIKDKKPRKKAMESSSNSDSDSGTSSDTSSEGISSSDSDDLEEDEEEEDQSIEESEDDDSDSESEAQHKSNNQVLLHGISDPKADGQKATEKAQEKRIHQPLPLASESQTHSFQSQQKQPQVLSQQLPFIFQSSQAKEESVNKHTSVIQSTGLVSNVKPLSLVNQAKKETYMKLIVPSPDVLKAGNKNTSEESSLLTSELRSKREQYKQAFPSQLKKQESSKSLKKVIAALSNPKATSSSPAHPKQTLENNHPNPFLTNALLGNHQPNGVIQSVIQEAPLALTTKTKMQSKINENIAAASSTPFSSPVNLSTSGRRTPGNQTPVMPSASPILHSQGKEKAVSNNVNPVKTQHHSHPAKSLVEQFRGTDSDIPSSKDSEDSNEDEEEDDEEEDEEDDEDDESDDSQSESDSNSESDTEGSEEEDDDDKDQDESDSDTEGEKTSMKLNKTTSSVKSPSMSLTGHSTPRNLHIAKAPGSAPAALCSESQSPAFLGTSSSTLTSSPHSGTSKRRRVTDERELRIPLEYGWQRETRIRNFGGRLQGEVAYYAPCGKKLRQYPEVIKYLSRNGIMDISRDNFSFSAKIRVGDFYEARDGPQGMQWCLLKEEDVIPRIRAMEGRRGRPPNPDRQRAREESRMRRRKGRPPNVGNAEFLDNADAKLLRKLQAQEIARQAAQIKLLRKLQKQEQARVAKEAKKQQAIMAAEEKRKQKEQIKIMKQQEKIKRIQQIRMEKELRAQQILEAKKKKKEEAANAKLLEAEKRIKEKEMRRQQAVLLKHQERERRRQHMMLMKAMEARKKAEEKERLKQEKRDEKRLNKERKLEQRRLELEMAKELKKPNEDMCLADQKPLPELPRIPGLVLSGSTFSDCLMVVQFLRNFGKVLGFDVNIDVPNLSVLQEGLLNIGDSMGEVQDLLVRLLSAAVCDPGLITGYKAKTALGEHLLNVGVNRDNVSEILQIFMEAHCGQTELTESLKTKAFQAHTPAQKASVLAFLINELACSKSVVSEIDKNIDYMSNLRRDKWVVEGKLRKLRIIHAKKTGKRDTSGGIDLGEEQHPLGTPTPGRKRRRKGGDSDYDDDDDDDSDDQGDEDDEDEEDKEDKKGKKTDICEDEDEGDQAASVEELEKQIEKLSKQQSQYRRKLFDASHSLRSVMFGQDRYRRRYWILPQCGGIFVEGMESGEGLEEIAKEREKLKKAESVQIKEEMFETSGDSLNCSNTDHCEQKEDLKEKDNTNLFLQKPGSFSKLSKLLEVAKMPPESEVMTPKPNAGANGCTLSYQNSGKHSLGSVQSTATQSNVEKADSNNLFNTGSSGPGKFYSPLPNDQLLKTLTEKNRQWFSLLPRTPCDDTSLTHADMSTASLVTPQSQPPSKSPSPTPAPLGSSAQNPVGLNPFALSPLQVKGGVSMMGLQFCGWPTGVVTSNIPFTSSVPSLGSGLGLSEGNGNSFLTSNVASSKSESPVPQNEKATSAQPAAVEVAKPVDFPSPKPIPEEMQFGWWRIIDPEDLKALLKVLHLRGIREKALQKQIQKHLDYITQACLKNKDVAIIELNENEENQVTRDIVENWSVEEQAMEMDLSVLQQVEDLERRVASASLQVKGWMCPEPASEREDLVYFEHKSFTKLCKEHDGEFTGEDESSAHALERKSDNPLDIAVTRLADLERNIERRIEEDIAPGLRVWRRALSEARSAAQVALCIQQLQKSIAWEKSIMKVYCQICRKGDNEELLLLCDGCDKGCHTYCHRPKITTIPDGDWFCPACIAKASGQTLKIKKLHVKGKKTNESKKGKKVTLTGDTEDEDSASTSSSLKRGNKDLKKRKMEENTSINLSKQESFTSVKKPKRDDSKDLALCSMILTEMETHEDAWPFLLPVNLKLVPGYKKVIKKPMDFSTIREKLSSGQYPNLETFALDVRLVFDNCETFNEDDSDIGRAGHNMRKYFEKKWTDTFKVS
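Inhibition is scored as reduced AlphaScreen emission. The BAZ2B/b-H3(5-23)K14Ac complex (50 nM each) in PBS pH 7.4, 0.01% Tween-20 meets compound (up to 110 uM) for 30 min at RT before bead addition.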
G9a block: qHTS Assay for Inhibitors of Histone Lysine Methyltransferase G9a | 350,000 tested, 8.8% active | Histone-lysine N-methyltransferase EHMT2 (Homo sapiens), Q96KQ7 | G9a H3K9 monomethylation, AlphaScreen, 2 h | Potency, µM (top dose mostly 102 µM), for the others: at the highest dose activity, negative = inhibition, hits mostly inhibitors; note: % is set by controls: 0 for no effect and ±100 for the full control effect; nearly all actives have a fitted effect of over 75% in size
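AlphaScreen read-out: biotin-H3K9 peptide (500 nM) methylation by 20 nM enzyme with 20 uM SAM, 2 h at room temperature after 15 min compound preincubation; anti-monomethyl H3K9 antibody plus donor/acceptor beads, 10 min dark.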
PLK1 PBD inh: qHTS for Inhibitors of PLK1-PDB (polo-like kinase 1 - polo-box domain): Primary Screen | Serine/threonine-protein kinase PLK1 (Homo sapiens), P53350 | Plk1 PBD binding of FITC phosphopeptide, fluorescence polarization | Potency, µM, inactives show max response, negative = inhibition, actives largely listed as inhibitors | 360,000 tested, 2.8% active; note: series mostly up to about 57 µM; % is set by controls: 0 for no effect and ±100 for the full control effect; nearly all actives have a fitted effect of over 65% in size
JMJD2A Tudor inh: qHTS Assay for Inhibitors of JMJD2A-Tudor Domain; AlphaScreen JMJD2A-Tudor / H3K4me3 peptide binding; Potency, µM (titrated, usually from 114 µM), for inactives: at the highest dose activity change, negative = inhibition, actives largely listed as inhibitors; 390,000 tested, 4.4% active; note: % is set by controls: 0 for no effect and ±100 for the full control effect; nearly all actives have a fitted effect of over 50% in size
HP1b chromo inh: HTS for Inhibitors of HP1-beta Chromodomain Interactions with Methylated Histone Tails. Potency, µM (series often up to 114 µM), inactives show top-dose activity change, negative = inhibition, most hits filed as inhibitors. 390,000 tested, 0.56% active. AlphaScreen HP1-beta / biotin-H3K9me3 peptide binding; note: nearly all actives have a fitted effect of over 70% in size
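AlphaScreen: HP1-beta (50 nM) preformed 30 min with biotin-H3(1-18)K9me3 peptide (50 nM) in PBS pH 7.4, 0.01% Tween-20. Compound added for 30 min at RT, then streptavidin donor/nickel chelate acceptor beads (10 ug/mL) for 30 min.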
* = called active by the depositor; u = inconclusive; x = no result given; [ ] = dose if it differs, or a comment. Calls come from the whole dose curve; as a rule, active = well fitted curve in the direction sought with a large enough effect; inconclusive = small, poorly fitted or top-dose-only effect, or another doubt; inactive = no such curve, though single readings can be large; an effect the other way counts as inactive or inconclusive. Potency is the fitted concentration of half-maximal effect.

SMILES | Sfp PPTase inh | BAZ2B block | G9a block | PLK1 PBD inh | JMJD2A Tudor inh | HP1b chromo inh
Cc1c(Cl)cccc1NC(=O)CSc1cc(-c2ccccc2)ncn1 | x | -5.0% | 3.3%[59 µM] | x | -9.6% | 34.3%
O=C(N/N=C\C=C\c1ccco1)c1cncc(Br)c1 | 39.8µM* | 12.4% | u | u | -18.6% | 0.3%
COc1ccc(-c2csc3ncnc(N4CCN(c5ccccc5)CC4)c23)cc1 | 16.3% | u | 70.8µM* | -8.7% | u | -7.0%
Cc1cc(C)cc(N(CC(=O)N2CCN(c3ccccc3)CC2)S(=O)(=O)c2c(C)noc2C)c1 | -7.5% | -10.9% | u | 23.8µM* | u | 0.5%
Cc1ccc(C)c(Cn2nnc(C(=O)NCc3ccc(Cl)cc3Cl)c2N)c1 | x | u | -22.5%[59 µM] | x | -15.8% | 9.9%
CSc1nc(N)c2c(n1)N(C)C=NS2(=O)=O | x | x | x | -9.1% | -10.3% | -1.1%
O=C(Nc1cc(S(=O)(=O)N2CCOCC2)ccc1N1CCOCC1)c1cccs1 | x | 0.0% | 13.6%[2.33 µM] | -6.3% | 89.1µM* | -20.8%
N#C/C(=N\Nc1ccccc1)C(=N)N1CCCCC1 | 4.6% | u | -7.1% | -4.2% | -23.2% | -8.0%
CCCN1C(=O)C2(c3ccccc31)c1c(oc3ccc(F)cc3c1=O)C(=O)N2CCCOC(C)C (stereo unspecified) | x | -0.6% | -34.6%[59 µM] | x | -13.2% | 22.9%
CC(C)(C)C1(C)OC(=O)C(=Cc2ccc(OCC(=O)Nc3ccccc3)cc2)C(=O)O1 (stereo unspecified) | 6.1% | 8.1% | 0.0%[59 µM] | 2.38µM* | -10.4% | 41.3%
CC(C)CCN(Cc1ccco1)C(=O)Cn1ncc2c([nH]c3ccccc32)c1=O | x | -2.3% | -28.0%[59 µM] | x | -16.2% | 18.8%
N#Cc1ccc2c(c1)C[C@]1(c3ccsc3)OC3=C(C(=O)OC4(CCCCC4)C3)C2O1 | 2.7% | -13.4%[22.9 µM] | x | x | x | x
COc1ccc(NC(=O)CN(C)S(=O)(=O)c2ccc3[nH]c4c(c3c2)CCCC4)cc1Cl | x | -37.2% | u | x | u | -26.3%
N#CN(Cc1ccccc1)Cc1ccccc1 | 3.5% | 8.6% | 43.4% | 1.3% | 17.9% | 32.0%
C[C@@H]1NC(=O)N(CCCn2ccnc2)C1=O | 15.4% | 50.1µM* | 11.8% | -7.9% | -28.4% | 15.5%
CC(=O)N1c2c(cc(Br)cc2S(=O)(=O)N2CCN(c3ccccc3F)CC2)CC1C (stereo unspecified) | -0.8% | -12.0% | -12.3% | -2.6% | -14.8% | 7.0%
CN1C(=O)NC(c2ccccc2[N+](=O)[O-])C2=C1CC(C)(C)CC2=O (stereo unspecified) | -22.9% | -19.9% | 50.1µM* | -15.9% | -11.9% | -16.2%
COC(=O)c1ccc(S(=O)(=O)NCc2ccccn2)n1C | 5.8% | -6.4% | u | 5.5% | u | 39.0%
CC(C)C[C@H](NC(=O)c1[nH]cnc1C(=O)N[C@@H](C)C(=O)OC(C)(C)C)C(=O)OC(C)(C)C | 33.3% | 8.9% | 26.5%[12.7 µM] | 5.1% | -17.9% | 45.6%
Cc1c(Br)c(=O)oc2c(Br)c(O)c(O)cc12 | u | u | 28.2µM* | 0.5% | 44.7µM* | -11.4%
Cc1ccc(NC(=S)c2nc3ccccc3[nH]2)cc1 | 11.6% | 10µM* | 54.2%[0.501 µM] | -8.3% | u | u
C#CCOCCOCCOCCNc1nc(N2CCN(C(=O)[C@H](CCCN=C(N)N)n3cc(C(N)[C@H](C)CC)nn3)CC2)nc(N2CCN(C(=O)[C@H](CC(N)=O)n3cc(C(N)[C@@H](C)CC)nn3)CC2)n1 (stereo partly specified) | x | x | x | u | u | 80.9%
CCNC(=O)c1ccccc1SCC(=O)Nc1ccc(F)cc1 | -12.0% | -24.8% | -33.8% | 9.47µM* | 12.6µM* | -7.2%
Cc1ccccc1CN1CCC(CNc2ncnc3onc(-c4ccc(Cl)cc4)c23)CC1 | x | 2.8%[57.1 µM] | -22.0%[59 µM] | x | -11.3% | 34.0%
CO[C@@H]1COC(=O)[C@H]2CCCN2C(=O)[C@@H](C)COC(=O)[C@H](COCc2ccccc2)NC(=O)C/C=C\[C@H]1C | 6.8% | x | x | x | x | x
SMILES | Sfp PPTase inh | BAZ2B block | G9a block | PLK1 PBD inh | JMJD2A Tudor inh | HP1b chromo inh
O=C1CSC(=S)N1/N=C/c1cccc(C(F)(F)F)c1 | 6.6% | -14.0% | u | -20.1% | u | -9.1%
Cc1ncc(CO)c(/C=N/Nc2cccc(Cl)n2)c1O | u | 7.2% | 13.9% | 2.0% | -35.2% | 37.2%
CCOC(=O)N1CCC2(CC1)C(C#N)=C(N)Oc1c2c(C)nn1-c1cccc(Cl)c1 | 2.6% | 50.1µM* | u | u | u | -11.0%
COc1ccc(-c2nc3sc(CCNC(=O)c4ccco4)c(C)n3n2)cc1 | x | -15.0% | 12.2%[59 µM] | x | -12.7% | u
COC(=O)C1=C(C)N(Cc2ccccc2)C(=NCc2cc(OC)c(OC)c(OC)c2)N[C@H]1c1cccc(F)c1 | -11.8% | -6.3% | 6.6%[12.7 µM] | -0.7% | -34.5% | 17.5%
CCc1noc(C)c1C(=O)N1CCN(c2cccc(Cl)c2)CC1 | x | x | x | -3.9% | x | x
COc1ccc(/C=C/C(=O)c2cc(Cl)ccc2O)c(OC)c1 | u | 25.1µM* | x | 4.6% | u | u
CCN(Cc1ccncc1)C(=O)c1cc(COc2ccc(F)cc2F)on1 | -3.6% | -19.4% | 39.8µM* | -19.5% | -15.1% | 56.4%
Cc1cc(C)cc(NC(=S)NN)c1 | 15.5% | -21.1% | 10µM* | -14.7% | -27.6% | -10.8%
C#CCOCCOCCOCCNc1nc(N2CCN(C(=O)[C@H](CCC(=O)O)n3cc([C@@H](N)CC(N)=O)nn3)CC2)nc(N2CCN(C(=O)[C@H](CCC(=O)O)n3cc([C@@H](N)CC(N)=O)nn3)CC2)n1 | x | x | x | -7.0% | 20µM* | 41.8%
Cc1ccc(-n2nnc(C(=O)Nc3cc(F)ccc3F)c2C)cc1F | x | 6.1% | -11.9%[59 µM] | x | -12.3% | 62.2%
Nc1cnc(Br)cc1Br | -8.8% | 4.3% | 9.0% | -1.0% | -11.0% | 11.8%
COCCNC(=O)COC(=O)c1nsc(Cl)c1Cl | -1.1% | -2.5%[57.1 µM] | 16.6%[0.501 µM] | 26.7µM* | u | -1.1%
COc1ccc(C(C)C)cc1S(=O)(=O)NCc1ccccn1 | -8.8% | -4.0% | 9.9%[12.7 µM] | -11.5% | 2.24µM* | 10.1%
COc1cc(C(=S)N2CCOCC2)cc(OC)c1OS(=O)(=O)c1ccc(C)cc1 | 56.2µM* | u | 28.2µM* | u | -30.3% | -10.7%
Cc1c(NS(=O)(=O)c2ccccc2)cc(Cl)c(O)c1C | u | -9.0% | u | 4.4% | 89.1µM* | u
O=C(N/N=C1/C[C@@H](O)[C@@H](O)[C@@H]2[C@@H]3C(=O)N(C[C@@H]4CCCO4)C(=O)[C@H]3CC[C@H]12)OCc1ccccc1 | -0.9% | x | x | x | x | x
